Measured values published in the supplement of paper PMC6331611.
± gives the standard deviation of the averaged measurements. The full ranking holds about 1,600 compounds; the median of “normalized intracellular growth (luminescence, IQM-normalized) in RAW264.7 macrophages” is about 1, and the lowest 2% start at about 0.43. What follows is part of a selection rich in the lowest values, with near analogues and random picks from the rest.

System: Salmonella enterica serovar Typhimurium SL1344
Experiment: normalized intracellular growth (luminescence, IQM-normalized) in RAW264.7 macrophages (fraction of plate interquartile mean); higher = more bacterial growth (less inhibition)
Conditions: 10 µM

Compound | normalized intracellular growth (time point: T3 (3 h)) | normalized intracellular growth (time point: Tfinal (~6 h))
CCOc1ccc(NC(=O)CC(C)O)cc1 (centres undefined) | 0.969 ± 0.045 | 1.202 ± 0.0076
C[C@@H]1CC2C3C[C@H](F)C4=CC(=O)C=C[C@]4(C)[C@@]3(F)[C@@H](O)C[C@]2(C)[C@@]1(O)C(=O)COC(=O)C(C)(C)C (some centres undefined) | 0.961 ± 0.055 | 0.888 ± 0.12
CCCCC1=NC2(CCCC2)C(=O)N1Cc1ccc(-c2ccccc2-c2nnn[nH]2)cc1 | 1.06 ± 0.014 | 1.14 ± 0.22
COc1ccc(C(=O)c2ccccc2O)c(O)c1 | 1 ± 0.047 | 1.24 ± 0.031
O=C(O)CN(CCN(CC(=O)O)CC(=O)O)CC(=O)O.[Na+].[Na+].[Na+] | 1.03 ± 0.021 | 1.54 ± 0.093
C=CC1=C(C(=O)O)N2C(=O)[C@@H](NC(=O)/C(=N\O)c3csc(N)n3)[C@H]2SC1 | 0.973 ± 0.034 | 0.0262 ± 0.0031
C[C@H](N[C@@H](CCc1ccccc1)C(=O)O)C(=O)N1Cc2ccccc2C[C@H]1C(=O)O | 1.03 ± 0.079 | 1.08 ± 0.12
C[C@@H]1O[C@@H](OC[C@H]2O[C@@H](Oc3c(-c4ccc(OCCO)c(OCCO)c4)oc4cc(OCCO)cc(O)c4c3=O)[C@H](O)[C@@H](O)[C@@H]2O)[C@H](O)[C@H](O)[C@H]1O | 0.951 ± 0.034 | 0.746 ± 0.24
O=C(N[C@H](CO)[C@H](O)c1ccc([N+](=O)[O-])cc1)C(Cl)Cl | 0.927 ± 0.049 | 0.163 ± 0.022
NC[C@@H]1CC[C@@H](N)[C@@H](O[C@H]2[C@H](O)[C@@H](O[C@H]3O[C@H](CO)[C@@H](O)[C@H](N)[C@H]3O)[C@H](N)C[C@@H]2N)O1 | 1.04 ± 0.023 | 0.976 ± 0.13
O=c1[nH]cnc2c1ncn2[C@@H]1O[C@H](CO)[C@@H](O)[C@H]1O | 0.917 ± 0.048 | 0.976 ± 0.13
Nc1nc(N)c2nc(CNc3ccc(C(=O)N[C@@H](CCC(=O)O)C(=O)O)cc3)cnc2n1 | 0.994 ± 0.021 | 1.09 ± 0.15
O=c1cc[nH]c(=O)[nH]1 | 0.935 ± 0.09 | 0.9 ± 0.052
C[N+](C)(C)CC(O)CC(=O)[O-] (centres undefined) | 0.978 ± 0.032 | 0.91 ± 0.16
O=C(O)/C=C/C(=O)O | 1.14 ± 0.1 | 1.03 ± 0.16
CSCC[C@H](NC(=O)[C@H](Cc1c[nH]c2ccccc12)NC(=O)CCNC(=O)OC(C)(C)C)C(=O)N[C@@H](CC(=O)O)C(=O)N[C@@H](Cc1ccccc1)C(N)=O | 1 ± 0.04 | 0.827 ± 0.23
O=C(NCc1ccccc1)OCCO | 1.24 ± 0.071 | 1.33 ± 0.083
O=S(=O)(O)CCSSCCS(=O)(=O)O | 1.02 ± 0.061 | 0.986 ± 0.18
CC(=O)OCC1=C(C(=O)O)N2C(=O)[C@@H](NC(=O)CSc3ccncc3)[C@H]2SC1 | 1 ± 0.024 | 0.957 ± 0.042
CCCCC(CC)COC(=O)c1ccccc1O (centres undefined) | 1.05 ± 0.055 | 0.89 ± 0.17
CNC(=O)c1c(I)c(NC(C)=O)c(I)c(C(=O)O)c1I | 1.01 ± 0.056 | 0.883 ± 0.21
CCCCCC(C)N (centres undefined) | 0.993 ± 0.077 | 0.979 ± 0.12
CCc1cn([C@H]2C[C@H](O)[C@@H](CO)O2)c(=O)[nH]c1=O | 1.09 ± 0.034 | 0.868 ± 0.01
CC(C(=O)O)c1ccc(CC2CCCC2=O)cc1 (centres undefined) | 1.05 ± 0.055 | 1.06 ± 0.064
CCCCCCCC/C=C\CCCCCCCC(=O)O.NCCO | 1.05 ± 0.035 | 1.09 ± 0.041
COC(=O)N/N=C/c1c[n+]([O-])c2ccccc2[n+]1[O-] | 0.957 ± 0.032 | 0.309 ± 0.16

Compound | normalized intracellular growth (time point: T3 (3 h)) | normalized intracellular growth (time point: Tfinal (~6 h))
OCC(S)CS (centres undefined) | 0.927 ± 0.011 | 1.03 ± 0.053
OCc1cccnc1 | 1.056 ± 0.0048 | 0.97 ± 0.051
CC1=C(C(=O)O)N2C(=O)[C@@H](NC(=O)[C@H](N)c3ccc(O)cc3)[C@H]2SC1 | 0.982 ± 0.0066 | 0.831 ± 0.018
CO/N=C(\C(=O)N[C@@H]1C(=O)N2C(C(=O)O)=C(COC(C)=O)CS[C@H]12)c1csc(N)n1 | 0.898 ± 0.017 | 0.178 ± 0.0072
CC(C)CCCC(C)NC(C)C (centres undefined) | 1 ± 0.017 | 0.999 ± 0.11
CC(=O)[C@@]1(O)CC[C@H]2[C@@H]3C=C(Cl)C4=CC(=O)[C@@H]5C[C@@H]5[C@]4(C)[C@H]3CC[C@@]21C | 1.06 ± 0.049 | 0.762 ± 0.26
O=C1/C(=C/c2cccs2)CCC/C1=C\c1cccs1 | 0.973 ± 0.059 | 1.06 ± 0.036
S=C=Nc1ccc(N=C=S)cc1 | 1.04 ± 0.035 | 1.01 ± 0.11
Nc1nc(/C(=C/CC(=O)O)C(=O)N[C@@H]2C(=O)N3C(C(=O)O)=CCS[C@H]23)cs1 | 0.951 ± 0.059 | 0.0259 ± 0.0032
FC(F)(Cl)C(F)(F)Cl | 1.02 ± 0.023 | 0.675 ± 0.21
CC(=O)N(CC(O)CO)c1c(I)c(C(=O)NCCO)c(I)c(C(=O)NCC(O)CO)c1I (centres undefined) | 0.938 ± 0.063 | 1.17 ± 0.091
Cc1cc(O)cc(C)c1Cl | 1.03 ± 0.075 | 1.11 ± 0.071
CCCc1nc(C)c2c(O)nc(-c3cc(S(=O)(=O)N4CCN(CC)CC4)ccc3OCC)nn12 | 0.997 ± 0.027 | 0.899 ± 0.1
C[C@H]1COc2c(N3CCN(C)CC3)c(F)cc3c(=O)c(C(=O)O)cn1c23 | 1.245 ± 0.0094 | 0.00765 ± 0.001
CC1=CC(=O)NS(=O)(=O)O1 | 1.06 ± 0.077 | 1.04 ± 0.089
CC(=O)N(c1onc(C)c1C)S(=O)(=O)c1ccc(N)cc1 | 0.951 ± 0.011 | 1.02 ± 0.17
O=C(NCCCN1CCOCC1)c1ccc(Cl)cc1 | 1.25 ± 0.11 | 1.35 ± 0.15
CC[C@H]1OC(=O)[C@H](C)[C@@H](O[C@H]2C[C@@](C)(OC)[C@@H](O)[C@H](C)O2)[C@H](C)[C@@H](O[C@@H]2O[C@H](C)C[C@H](N(C)C)[C@H]2O)[C@](C)(O)C[C@@H](C)/C(=N\OCOCCOC)[C@H](C)[C@@H](O)[C@]1(C)O | 1.06 ± 0.03 | 0.825 ± 0.42
CC(C)C[C@@H]1NC(=O)[C@H](CCCN)NC(=O)[C@H](C(C)C)NC(=O)[C@H](Cc2ccc(O)cc2)N[C@@H](CCC(=O)O)C(=O)N[C@@H](CC(N)=O)C(=O)[C@@H](Cc2ccccc2)NC(=O)[C@H](Cc2ccccc2)NC(=O)[C@@H]2CCCN2C(=O)[C@@H](Cc2ccccc2)NC1=O | 0.95 ± 0.055 | 1 ± 0.064
CC(C)(C)C(=O)C(Oc1ccc(Cl)cc1)n1ccnc1 (centres undefined) | 1.042 ± 0.0043 | 1.12 ± 0.016
CCCCC(=O)N(Cc1ccc(-c2ccccc2-c2nnn[nH]2)cc1)[C@H](C(=O)O)C(C)C | 0.881 ± 0.033 | 0.239 ± 0.016
Cc1cc(-c2ccc(/N=N/c3ccc4c(S(=O)(=O)O)cc(S(=O)(=O)O)c(N)c4c3O)c(C)c2)ccc1/N=N/c1ccc2c(S(=O)(=O)O)cc(S(=O)(=O)O)c(N)c2c1O | 1.06 ± 0.038 | 1.36 ± 0.084
COc1ccc(Cc2cnc(N)nc2N)cc1OC | 0.784 ± 0.028 | 0.17 ± 0.021
COc1cc2c3cc1Oc1cc(ccc1O)C[C@@H]1c4c(cc(OC)c(O)c4Oc4ccc(cc4)C[C@@H]3N(C)CC2)CC[N+]1(C)C | 0.937 ± 0.083 | 0.976 ± 0.16
Nc1nc(=O)[nH]cc1F | 1.07 ± 0.058 | 1.28 ± 0.1
O=c1[nH]c(=O)n([C@H]2C[C@H](O)[C@@H](CO)O2)cc1F | 0.699 ± 0.043 | 0.209 ± 0.03
